Source: PubChem BioAssay
This is a sample that favours compounds with a hit; in the whole collection about 4% have one here.
Rv3671c protease – inhibitors of M. tuberculosis serine protease Rv3671c. P9WHR9. 0.048% of 320,000 active. AID 2606. inhibition, % at 5.96 µM; in the data active = inhibition above about 38%;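 note: extracellular domain of Rv3671c used as enzyme; 0% = enzyme with DMSO and 100% = no enzyme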
FBA Mtb inh – Mtb fructose-bisphosphate aldolase inhibition | 2.3% of 360,000 active | purified M. tuberculosis FBA, fluorescence read-out | inhibition, % at 1 µM | AID 588726 | P9WQA3; in the data active = inhibition above about 27%;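 note: 0% = vehicle and 100% = reference inhibitor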
RecA intein inh – blocks M. tuberculosis RecA intein splicing; P9WHJ3; cell-free RecA intein splicing, fluorescence; 0.75% of 290,000 active; inhibition, % (no concentration beside the values); in the data active = inhibition above about 30%; inconclusive = no clear call, values can overlap the other calls;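 note: 0% = vehicle wells and 100% = reference inhibitor control wells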
Target sequence (P9WHJ3 whole entry, looked up): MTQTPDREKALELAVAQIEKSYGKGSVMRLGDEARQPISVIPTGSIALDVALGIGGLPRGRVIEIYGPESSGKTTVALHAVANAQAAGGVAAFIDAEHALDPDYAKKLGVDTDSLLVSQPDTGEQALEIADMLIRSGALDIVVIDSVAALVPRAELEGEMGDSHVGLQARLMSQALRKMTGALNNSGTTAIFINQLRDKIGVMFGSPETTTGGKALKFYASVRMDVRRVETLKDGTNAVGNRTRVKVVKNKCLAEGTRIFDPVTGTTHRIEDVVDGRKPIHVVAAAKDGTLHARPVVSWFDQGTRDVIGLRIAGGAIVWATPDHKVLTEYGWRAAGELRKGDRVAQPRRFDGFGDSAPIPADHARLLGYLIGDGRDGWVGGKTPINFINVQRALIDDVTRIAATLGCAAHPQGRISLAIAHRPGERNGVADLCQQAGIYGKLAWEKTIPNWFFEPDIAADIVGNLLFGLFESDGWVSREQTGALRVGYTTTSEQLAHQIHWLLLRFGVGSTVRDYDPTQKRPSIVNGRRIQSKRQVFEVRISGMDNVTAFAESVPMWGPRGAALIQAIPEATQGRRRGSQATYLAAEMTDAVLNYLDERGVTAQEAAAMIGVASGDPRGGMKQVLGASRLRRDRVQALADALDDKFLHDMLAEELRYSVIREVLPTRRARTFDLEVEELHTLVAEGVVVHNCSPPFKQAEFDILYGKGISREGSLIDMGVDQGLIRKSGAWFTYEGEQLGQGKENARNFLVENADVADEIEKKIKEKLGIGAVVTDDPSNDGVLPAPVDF
GDH-TPI counter – inhibits GDH-TPI coupling enzymes, artifact for Mtb FBA screen. inhibition, % at 4.8 µM. 1.2% of 360,000 active. GDH-TPI coupled enzyme counterscreen, NADH absorbance; in the data active = inhibition above about 30%;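 note: 0% = DMSO wells and 100% = wells lacking the enzyme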
Mtb bLac sens – beta-lactam sensitization of Mtb H37Rv; M. tuberculosis H37Rv growth with meropenem, percent inhibition; inhibition, % at 25 µM; 0.27% of 330,000 active; AID 434955; call rule not given here;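 note: growth measured after seven days incubation then overnight dye step; 0% = bacteria only wells and 100% = bacteria with antibiotic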
Mtb UGM inh – inhibitors of M. tuberculosis UDP-galactopyranose mutase; P9WIQ1; purified UGM, fluorescence polarization probe displacement; inhibition, % at 10 µM; 0.06% of 320,000 active; in the data active = inhibition above about 10%, passing the limit was not always enough; inconclusive = no clear call, values can overlap the other calls
Starred values were filed as active, the others as inactive.

Screening CCOC(=O)CSc1ccc(-c2nc3ccccc3[nH]2)cn1 returned Rv3671c protease 5, FBA Mtb inh 13, RecA intein inh 0, GDH-TPI counter 29, Mtb bLac sens 100 and Mtb UGM inh 0.
Cc1ccc(C2C(C#N)=C(N)Oc3nc(-c4ccccc4)[nH]c32)o1 (stereo not given) was read as Rv3671c protease -6, FBA Mtb inh -1, RecA intein inh 89*, GDH-TPI counter 18, Mtb bLac sens 2 and Mtb UGM inh 2.
Screening OC[C@H]1O[C@@H](Oc2ccc(O)cc2)[C@H](O)[C@@H](O)[C@@H]1O returned FBA Mtb inh -1 and GDH-TPI counter -6.
For O=C(NC(=C(Cl)Cl)S(=O)(=O)c1ccc(Cl)cc1)c1ccccc1 the results were Rv3671c protease 2, FBA Mtb inh -2, RecA intein inh 30*, GDH-TPI counter -1, Mtb bLac sens 0 and Mtb UGM inh 0.
Cc1ccc(C(=O)NNC(=S)NC(=O)c2ccccc2)cc1 was read as Rv3671c protease 1, FBA Mtb inh -3, RecA intein inh 2, GDH-TPI counter 31*, Mtb bLac sens 98 and Mtb UGM inh 1.
COc1ccc(NC(=O)C2CCN(C(=O)Nc3ccccc3)CC2)cc1S(=O)(=O)N(C)C was read as Rv3671c protease 2, FBA Mtb inh -3, GDH-TPI counter -1, Mtb bLac sens -5 and Mtb UGM inh 2.
`COc1cc(/C=N/NC(=O)c2c(C)nc3ccc(Cl)cn23)cc(OC)c1OC` gave FBA Mtb inh -1, RecA intein inh 0, GDH-TPI counter 36*, Mtb bLac sens -1 and Mtb UGM inh 0.
COc1ccccc1C(=O)COC(=O)CN1C(=O)NC2(CCCC2)C1=O was read as Rv3671c protease -2, FBA Mtb inh 0, RecA intein inh -4, GDH-TPI counter 5, Mtb bLac sens -12 and Mtb UGM inh 2.
CN(C)Cc1c(C(=O)N/N=C/C=C/c2ccccc2)nnn1-c1nonc1N was read as Rv3671c protease -9, FBA Mtb inh -2, GDH-TPI counter 34*, Mtb bLac sens -6 and Mtb UGM inh 2.
O=C(O)c1ccc(N/N=C/c2cn(Cc3ccc(F)cc3)c3ccccc23)cc1 was read as Rv3671c protease 15, FBA Mtb inh 12, RecA intein inh 5, GDH-TPI counter 44*, Mtb bLac sens 10 and Mtb UGM inh 1.
CN1CCCC(C)(C(=O)Nc2ccc(-n3cccc3)cc2)C1 (stereo not given) was read as FBA Mtb inh 0 and GDH-TPI counter 12.
Screening COc1ccc2c(C)c(C(=O)NCC(C)O)oc2c1OC (stereo not given) returned Rv3671c protease -3, FBA Mtb inh 138*, RecA intein inh -5, GDH-TPI counter 3, Mtb bLac sens -2 and Mtb UGM inh -1.
COc1ccc(C(=O)NCC(=O)N2CCN(C(=O)c3ccco3)CC2)cc1OC was read as FBA Mtb inh 0 and GDH-TPI counter 1.
For COc1ccc(/C=N/NC(=S)Nc2cccc(C(=O)O)c2)cc1OC the results were Rv3671c protease -7, FBA Mtb inh 7, RecA intein inh 0, GDH-TPI counter 50*, Mtb bLac sens -5 and Mtb UGM inh 2.
`CCN1C[C@@H]2[C@@H]3C(=O)N(C)C(=O)[C@@H]3[C@](C)(C(=O)OC)N2C1=NC` gave FBA Mtb inh -1 and GDH-TPI counter 10.
O=C1OCCN1C(=O)[C@H]1[C@H](c2ccccc2)C(c2ccc(F)cc2)=NN1c1ccc(Br)cc1 was read as FBA Mtb inh 35* and GDH-TPI counter 24.
Cc1ccc(S(=O)(=O)NCC(=O)NCC(=O)NCCc2ccc(Cl)cc2)cc1C was read as FBA Mtb inh 3 and GDH-TPI counter 11.
Screening O=c1c2ccccc2nc2n1CCCCN2 returned Rv3671c protease 7, FBA Mtb inh 68*, RecA intein inh 1, GDH-TPI counter 3, Mtb bLac sens -6 and Mtb UGM inh 0.
For COc1ccc(C(=O)/C=C/c2ccc(OCc3ccccc3)cc2)cc1CSCC(=O)O the results were FBA Mtb inh 0, RecA intein inh 21, GDH-TPI counter 40*, Mtb bLac sens 69 and Mtb UGM inh 0.
`Cn1c(=O)cc(SCC(=O)NCCC2=CCCCC2)c2cc(Cl)ccc21` gave Rv3671c protease -4, FBA Mtb inh 0, RecA intein inh -1, GDH-TPI counter 10, Mtb bLac sens -12 and Mtb UGM inh -2.
Screening CC1=CN2C(=N)/C(=C/c3ccco3)C(=O)N=C2S1 returned Rv3671c protease -19, FBA Mtb inh -4, RecA intein inh 2, GDH-TPI counter 33*, Mtb bLac sens -1 and Mtb UGM inh -1.
`CCOC(=O)/C(C#N)=C1\CC2CCC1(C)C2(C)C` (stereo not given) gave Rv3671c protease 1, FBA Mtb inh 5, RecA intein inh -1, GDH-TPI counter 1, Mtb bLac sens -3 and Mtb UGM inh 13*.
Screening CCOC(=O)/C(=N\Nc1ccc(Br)cc1)N1CC(C)OC(C)C1 (stereo not given) returned Rv3671c protease 2, FBA Mtb inh -4, RecA intein inh -2, GDH-TPI counter 37*, Mtb bLac sens 96 and Mtb UGM inh 1.
For Cc1cccc2cc(-c3nc4ccc(C(=O)O)cc4[nH]3)c(=O)oc12 the results were Rv3671c protease -23, FBA Mtb inh 34*, RecA intein inh inactive, GDH-TPI counter 31*, Mtb bLac sens 0 and Mtb UGM inh 1.
CC(C)CNC(=O)c1cnn2c(C(F)(F)F)cc(C(F)(F)F)nc12 was read as Rv3671c protease 0, FBA Mtb inh 1, RecA intein inh -2, GDH-TPI counter -4, Mtb bLac sens -7 and Mtb UGM inh 3.
For CCc1ccc2c(CN3CCN(Cc4ccccc4)CC3)cc(=O)oc2c1 the results were Rv3671c protease -1, FBA Mtb inh 2, RecA intein inh 2, GDH-TPI counter 5, Mtb bLac sens 87 and Mtb UGM inh 0.
Cn1ccc(/C=N/N=C2/NC(=O)CS2)n1 was read as Rv3671c protease 2, FBA Mtb inh -1, RecA intein inh 0, GDH-TPI counter 46*, Mtb bLac sens 31 and Mtb UGM inh 7.
For COc1cccc(-c2c(-c3cc(OC)cc(OC)c3)n(C)c3ccc(-c4cnc(OC)nc4)cc23)c1 the results were Rv3671c protease 6, FBA Mtb inh 4, GDH-TPI counter -6, Mtb bLac sens 47 and Mtb UGM inh 0.
`CC(=O)[C@@H]1[C@@H](C(=O)c2ccccc2)[C@]2(C(=O)Nc3ccccc32)[C@H]2C=Cc3cc(F)ccc3N12` gave Rv3671c protease -10, FBA Mtb inh -4, RecA intein inh 6, GDH-TPI counter 7, Mtb bLac sens -4 and Mtb UGM inh 0.
CCCCN(CC)CCCNC(=O)c1cc2c(-c3ccc(OC)c(OC)c3)nn(C)c2s1 was read as Rv3671c protease 2, FBA Mtb inh 3, RecA intein inh 0, GDH-TPI counter 11, Mtb bLac sens 1 and Mtb UGM inh 1.
Cn1c(C(=O)N2CCOCC2)cc2c(=O)n3ccccc3nc21 was read as Rv3671c protease -1, FBA Mtb inh active, RecA intein inh -416, GDH-TPI counter 26, Mtb bLac sens -2 and Mtb UGM inh 1.
`CCN1C(=O)[C@@H]2[C@H](C1=O)[C@@H]1C(=O)Nc3ccccc3C(=O)N1[C@@H]2c1ccc(Br)cc1` gave Rv3671c protease -3, FBA Mtb inh 1, RecA intein inh -6, GDH-TPI counter 9, Mtb bLac sens -5 and Mtb UGM inh 0.
